Measured values taken from PubChem BioAssay (EPA / NIEHS).
Records with an inconclusive call do not appear. Calls of active or inactive are those of the source. The calls were made as follows, unless noted: active = hit-call score of the fitted dose curve at least 0.9, where 1 is the maximum; inconclusive = response in the unintended direction; inactive = score below 0.9.

How the values were obtained:
DIO3 (gene 1735) = experiment: CCTE_GLTED_hDIO3: CCTE's human Deiodinase 3 (DIO3) Inhibition Assay, Great Lakes Toxicology and Ecology Division (GLTED) Lab (AID 2284055);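 as to AC50: potency is for inhibition seen as loss of released iodide signal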
Outline: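 Absorbance from the Sandell-Kolthoff reaction reports iodide released by human DIO3 during a 3-hour incubation with chemical. Inhibition scored as signal loss against DMSO controls.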

[1] = CCTE_Shafer_MEA_acute_AB: CCTE's Alamar Blue Assay for Cytotoxicity in the Neural Acute Assay, Shafer Lab (AID 2284069);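 also: active compounds lower the viability signal compared with DMSO wells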
Outline: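 Resazurin reduction (CellTiter Blue, 1:6 in fresh medium) read at ex 544/em 590 nm marks viability loss relative to DMSO. Cells: primary rat cortical neuron networks on microelectrode arrays, treated after baseline recording at 13 or 15 days in vitro.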

[2] = CCTE_Shafer_MEA_dev_per_network_spike_spike_percent: CCTE's Neural Network Formation Assay for Percent of Spikes in a Network Spike, Shafer Lab (AID 2284054; active = hit-call score of the fitted dose curve at least 0.9, where 1 is the maximum; inactive = score below 0.9)
Outline: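 Rat primary cortical neurons were grown on 48-well MEA plates (16 electrodes/well), exposed from plating day 0 through day 12, with treatment renewed on DIV 5 and 9. Percent of spikes within 0.05 s network-spike peaks was measured, summarised as AUC across days 5, 7, 9, 12.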

[3] = CCTE_Shafer_MEA_dev_LDH: CCTE's Lactate Dehydrogenase Assay for Cytotoxicity in the Neural Network Formation Assay, Shafer Lab (AID 2284068);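 also: exposure for twelve days from plating with re-dosing on DIV 5 and 9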
Outline: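 Primary rat cortical neurons were cultured on PEI-coated MEA plates and exposed from plating through day 12, with compound renewed at medium changes on DIV 5 and 9. LDH activity was read spectrophotometrically; loss of signal versus DMSO indicates reduced viability.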

[4] = CCTE_Shafer_MEA_dev_AB: CCTE's Alamar Blue Assay for Cytotoxicity in the Neural Network Formation Assay, Shafer Lab (AID 2284083);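 also: resazurin reduction fluorescence as viability of cultured neurons; twelve days of exposure from plating with re-dosing on DIV 5 and 9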
Outline: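 Resazurin fluorescence, relative to DMSO, gauges viability after twelve days of exposure that began at plating of rat cortical neurons (1.5 x 10^5 cells/well, 48-well MEA); treatment renewed with full medium exchange on DIV 5 and 9.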

[5] = CCTE_Shafer_MEA_dev_mutual_information_norm: CCTE's Neural Network Formation Assay for Mutual Information Normalization, Shafer Lab (AID 2284091; active = hit-call score of the fitted dose curve at least 0.9, where 1 is the maximum; inactive = score below 0.9)
Outline: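 Primary rat cortical neurons on PEI-coated 48-well MEA plates, 1.5 x 10^5 cells/well, exposed from day 0 through day 12 with re-dosing at DIV 5 and 9. Mutual information between electrodes recorded days 5, 7, 9, 12; trapezoidal AUC, loss-of-signal fit versus DMSO.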

[6] = CCTE_Shafer_MEA_dev_correlation_coefficient_mean: CCTE's Neural Network Formation Assay for Mean Correlation Coefficient, Shafer Lab (AID 2284093; active = hit-call score of the fitted dose curve at least 0.9, where 1 is the maximum; inactive = score below 0.9)
Outline: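 Primary rat cortical neurons on PEI-coated 48-well MEA plates (16 electrodes/well) were exposed from plating day 0 through DIV12, with compound renewed at DIV5 and 9. Pairwise spike correlations were averaged per well; trapezoidal AUC across DIV5, 7, 9, 12.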

[7] = CCTE_Mundy_HCI_Cortical_Synap_Neur_Matur_NeuriteSpotCountPerNeuriteLength: CCTE's Synaptogenesis and Neurite Maturation Assay in rat cortical cells for Neurite Spot Count per Neurite Length, Mundy Lab (AID 2284210; active = hit-call score of the fitted dose curve at least 0.9, where 1 is the maximum; inactive = score below 0.9)
Outline: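 Rat primary cortical cultures, AraC added at DIV 5 to suppress glia; chemical exposure from DIV 7 to DIV 12. Fixed cells stained for MAP2 and synaptophysin plus Hoechst; synaptophysin puncta per neurite length quantified by high-content imaging, relative to DMSO.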

[8] = CCTE_Mundy_HCI_Cortical_Synap_Neur_Matur_BPCount: CCTE's Synaptogenesis and Neurite Maturation Assay in rat cortical cells for Branch Point Count, Mundy Lab (AID 2284211; active = hit-call score of the fitted dose curve at least 0.9, where 1 is the maximum; inactive = score below 0.9)
Outline: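 Rat primary cortical cultures, AraC added DIV 5; chemicals dosed DIV 7 through DIV 12. Fixed cells stained for MAP2, synaptophysin and Hoechst; neurite branch points counted by automated high-content imaging, fitted relative to DMSO.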

[9] = CCTE_Mundy_HCI_Cortical_NOG_NeuriteCount: CCTE's Neurite Outgrowth Assay in rat cortical cells for Neurite Count, Mundy Lab (AID 2284212; active = hit-call score of the fitted dose curve at least 0.9, where 1 is the maximum; inactive = score below 0.9;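 also: cells fixed about two days after chemical exposure began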)
Outline: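 Neurite number per cell from high-content imaging of betaIII-tubulin immunostaining, with Hoechst nuclear counterstain.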

[10] = CCTE_Mundy_HCI_Cortical_NOG_NeuriteLength: CCTE's Neurite Outgrowth Assay in rat cortical cells for Neurite Length, Mundy Lab (AID 2284213; active = hit-call score of the fitted dose curve at least 0.9, where 1 is the maximum; inactive = score below 0.9)
Outline: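 Neurite length was read by high-content imaging of βIII-tubulin-labelled neurites in rat primary cortical cultures. Activity was fitted relative to DMSO.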

[11] = CCTE_Mundy_HCI_Cortical_Synap_Neur_Matur_NeuriteLength: CCTE's Synaptogenesis and Neurite Maturation Assay in rat cortical cells for Neurite Length, Mundy Lab (AID 2284214; active = hit-call score of the fitted dose curve at least 0.9, where 1 is the maximum; inactive = score below 0.9)
Outline: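 Rat cortical neurons, AraC at DIV 5; compound + media change DIV 7, end DIV 12 (288.33 h). Fix, MAP2/synaptophysin/Hoechst immunostain, automated HCI of neurite length vs DMSO.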

[12] = CCTE_Mundy_HCI_Cortical_Synap_Neur_Matur_NeuriteSpotCountPerNeuron: CCTE's Synaptogenesis and Neurite Maturation Assay in rat cortical cells for Neurite Spot Count per Neuron Count, Mundy Lab (AID 2284215; active = hit-call score of the fitted dose curve at least 0.9, where 1 is the maximum; inactive = score below 0.9)
Outline: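 Read-out: neurite-associated synaptophysin puncta per neuron, imaged by high-content analysis after MAP2, synaptophysin and Hoechst staining. Rat primary cortical cultures, dosed DIV 7 through DIV 12; DMSO served as baseline.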

[13] = CCTE_Mundy_HCI_Cortical_Synap_Neur_Matur_SynapseCount: CCTE's Synaptogenesis and Neurite Maturation Assay in rat cortical cells for Synapse Count, Mundy Lab (AID 2284218; active = hit-call score of the fitted dose curve at least 0.9, where 1 is the maximum; inactive = score below 0.9)
Outline: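 Primary rat cortical culture; AraC DIV 5 to arrest glia; compound + media change DIV 7; terminated DIV 12. PFA/Hoechst fix, anti-MAP2 + anti-synaptophysin immunostain; HCI synapse count/neuron; DMSO = baseline.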

[14] = CCTE_Mundy_HCI_hN2_NOG_NeuriteCount: CCTE's Neurite Outgrowth Assay in human hN2 cells for Neurite Count, Mundy Lab (AID 2284219)
Outline: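 In this morphology assay, hNP1-derived neurons received test chemical 2 h post-plating and were fixed two days later in warm paraformaldehyde/sucrose containing Hoechst 33342. Neurites, labelled by rabbit anti-βIII-tubulin (1:800) and Alexa Fluor-488 (1:500), were counted automatically.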

[15] = CCTE_Shafer_MEA_acute_LDH: CCTE's Lactate Dehydrogenase Assay for Cytotoxicity in the Neural Acute Assay, Shafer Lab (AID 2284086);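 also: active means LDH release rises above DMSO vehicle level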
Outline: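 Rat cortical neurons cultured on microelectrode arrays; baseline 40-min recording, compound added, second 40-min recording; medium then sampled for released LDH (colorimetric kit, 490 nm). DMSO = negative control.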

[16] = TAMU_PeakParms_SingleDonor1434_Chronotropy: Texas A&M University (TAMU) 1.5-hr Human Induced Pluripotent Stem Cell (iPSC)-derived Cardiomyocytes Calcium (Ca+2) Flux Assay for Cardiotoxicity: Chronotropy (changes in peak frequency) (AID 2284217; active = hit-call score of the fitted dose curve at least 0.9, where 1 is the maximum; inactive = score below 0.9); details: actives raise or lower the signal
Outline: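 Beat rate, as mean Ca2+-flux peak frequency, was read from donor 1434 iPSC cardiomyocytes 90 min after exposure to 0.2–100 uM test chemical (0.5% DMSO). Wells that stopped beating were excluded; EC05 from bidirectional DMSO-referenced fitting.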

**Q.** With CCCCCCCCCCCCO as the molecule, how does the AC50 (DIO3 (gene 1735)) read?
**A.** 82.6 µM (active)

**Q.** And the outcome [1]?
**A.** inactive

**Q.** With CN1C(=O)CC[C@H]1c1cccnc1 as the molecule, how does the outcome [2] read?
**A.** inactive

**Q.** What about the outcome [3] of the same molecule?
**A.** inactive

**Q.** What about the outcome [1] of the same molecule?
**A.** inactive

**Q.** What about the outcome [4] of the same molecule?
**A.** inactive

**Q.** What about the outcome [5] of the same molecule?
**A.** inactive

**Q.** And the outcome [6]?
**A.** inactive

**Q.** What about the outcome [7] of the same molecule?
**A.** inactive

**Q.** And the outcome [8]?
**A.** inactive

**Q.** What about the outcome [9] of the same molecule?
**A.** inactive

**Q.** What about the outcome [10] of the same molecule?
**A.** inactive

**Q.** And the outcome [11]?
**A.** inactive

**Q.** What about the outcome [12] of the same molecule?
**A.** inactive

**Q.** And the outcome [13]?
**A.** inactive

**Q.** And the outcome [14]?
**A.** inactive

**Q.** Which results are given for CC(=O)N1CCN(c2ccc(OC[C@H]3CO[C@](Cn4ccnc4)(c4ccc(Cl)cc4Cl)O3)cc2)CC1?
**A.** outcome [1]: inactive; outcome [15]: inactive

**Q.** With CN(C)c1ccc(C(=C2C=CC(=[N+](C)C)C=C2)c2ccc(N(C)C)cc2)cc1 as the molecule, how does the AC50 (DIO3 (gene 1735)) read?
**A.** 22.6 µM (active)

**Q.** What about the AC50 [1] of the same molecule?
**A.** 11.2 µM (active)

**Q.** What about the AC50 [15] of the same molecule?
**A.** 7.76 µM (active)

**Q.** And the outcome [16]?
**A.** inactive

**Q.** Which results are given for COc1cc(C(=O)NC2CCN(C)CC2)ccc1Nc1ncc2c(n1)N(C1CCCC1)CC(F)(F)C(=O)N2C?
**A.** outcome [1]: inactive; outcome [15]: inactive

**Q.** For CC(C)(C)c1csc(-c2cc3cc(OCc4ccccc4CC(=O)O)ccc3o2)n1, which AC50 (DIO3 (gene 1735)) is on record?
**A.** 148 µM (active)

**Q.** Which outcome [2] does the source give for Oc1ccccc1 here?
**A.** inactive

**Q.** What about the outcome [3] of the same molecule?
**A.** inactive

**Q.** What about the outcome [5] of the same molecule?
**A.** inactive

**Q.** What about the outcome [6] of the same molecule?
**A.** inactive

**Q.** What about the outcome [7] of the same molecule?
**A.** inactive

**Q.** And the outcome [8]?
**A.** inactive

**Q.** What about the outcome [9] of the same molecule?
**A.** inactive

**Q.** And the outcome [10]?
**A.** inactive

**Q.** What about the outcome [11] of the same molecule?
**A.** inactive

**Q.** And the outcome [12]?
**A.** inactive

**Q.** And the outcome [13]?
**A.** inactive

**Q.** What about the outcome [14] of the same molecule?
**A.** inactive

**Q.** Which outcome [1] does the source give for O=c1[nH]sc2ccccc12 here?
**A.** inactive

**Q.** What about the outcome [15] of the same molecule?
**A.** inactive

**Q.** For c1ccc2n[nH]nc2c1, which outcome [1] is on record?
**A.** inactive

**Q.** And the outcome [15]?
**A.** inactive

**Q.** With CC(C)(C)c1cc(/C=C2\SC(N)=NC2=O)cc(C(C)(C)C)c1O as the molecule, how does the AC50 (DIO3 (gene 1735)) read?
**A.** 19.9 µM (active)

**Q.** What about the outcome [1] of the same molecule?
**A.** inactive

**Q.** Which results are given for OC12N=C(c3ccccc3)SC1Cc1cc(Cl)ccc12 (stereo unspecified)?
**A.** AC50 (DIO3 (gene 1735)): 86.5 µM (active); outcome [1]: inactive; outcome [15]: inactive

**Q.** With CCCCCCCCCCCO as the molecule, how does the AC50 (DIO3 (gene 1735)) read?
**A.** 152 µM (active)

**Q.** What does the source list for NCc1cccc(C2CCN(C(=O)c3ccc(C#Cc4ccccc4F)o3)CC2)c1?
**A.** AC50 (DIO3 (gene 1735)): 23.3 µM (active); outcome [1]: inactive; outcome [15]: inactive

**Q.** For CN(C[C@@H](CC[N+]12CCC(C3CCCCC3)(CC1)CC2)c1ccc(Cl)c(Cl)c1)C(=O)c1cc(C(F)(F)F)cc(C(F)(F)F)c1, which AC50 (DIO3 (gene 1735)) is on record?
**A.** 81.9 µM (active)

**Q.** What about the AC50 [1] of the same molecule?
**A.** 20 µM (active)

**Q.** What about the outcome [15] of the same molecule?
**A.** inactive

**Q.** With O=C(O)c1ccccc1-n1cc(C(=O)O)c(=O)c2cc(Nc3c(F)cc(F)cc3Cl)c(Cl)cc21 as the molecule, how does the outcome [1] read?
**A.** inactive

**Q.** What about the outcome [15] of the same molecule?
**A.** inactive

**Q.** For Cc1c2ccccc2c(C)c2c1ccc1ccccc12, which outcome [1] is on record?
**A.** inactive

**Q.** And the outcome [15]?
**A.** inactive

**Q.** With CN(C)C(=O)C1(N2CCCCC2)CCN(CC[C@@]2(c3ccc(Cl)c(Cl)c3)CN(C(=O)c3ccccc3)CCO2)CC1 as the molecule, how does the outcome (DIO3 (gene 1735)) read?
**A.** inactive

**Q.** What about the outcome [1] of the same molecule?
**A.** inactive

**Q.** And the outcome [15]?
**A.** inactive

**Q.** With CC[C@@H]1C[C@H](N(Cc2cc(C(F)(F)F)cc(C(F)(F)F)c2)C(C)=O)c2cc(C(F)(F)F)ccc2N1C(=O)OC(C)C as the molecule, how does the outcome [1] read?
**A.** inactive
